Among the data in PubChem BioAssay (Tox21) are Potency and outcome values, retold here.

Test [1] in a line: A CellTox Green Cytotoxicity Assay to monitor cytotoxicity in HepG2 cells - 8 hour (AID 1224890). Note: nearly all actives have a fitted effect of over 45% in size. Note: potency is the fitted concentration of half-maximal effect. In outline: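 Real-time, homogeneous cytotoxicity readout: dead-cell DNA staining by CellTox Green in HepG2 monolayers, fluorescence measured at timed intervals up to 40 h of continuous compound exposure.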
Test [2] can be described thus: qHTS assay to identify small molecule antagonists of the androgen receptor (AR) signaling pathway using the MDA cell line in the presence of 0.5 nM R1881 - cell viability counter screen (AID 1259242). Note: nearly all actives have a fitted effect of over 45% in size. A digest of the protocol:
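Cytotoxicity toward MDA-kb2 cells is measured by CellTiter-Fluor live-cell protease fluorescence after 16 hr compound exposure at 37C in the presence of 0.5 nM R1881 stimulator.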
(qHTS replaces the single test concentration by a dilution series.)

The nature of test [3]: qHTS assay to identify small molecule HDAC inhibitors (AID 1259364). Note: nearly all actives have a fitted effect of over 45% in size. Note: potency is the fitted concentration of half-maximal effect. In outline: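 Homogeneous cell-based luminescent assay of endogenous class I/II HDAC activity; HCT-116 cells, 2 h compound exposure, 30 min HDAC-Glo development at RT.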
The nature of test [4]: qHTS assay to identify small molecule agonists of the sonic hedgehog signaling (Shh) pathway - cell viability counter screen (AID 1259366). Note: nearly all actives have a fitted effect of over 50% in size. Note: potency is the fitted concentration of half-maximal effect. A digest of the protocol:
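Fluorescence from CellTiter-Fluor reports live cells in this counter screen. NIH/3T3-derived Gli1-Luc reporter cells receive test compounds for 24hr at 37C; reagent goes in at 23hr.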

Test [5] in a line: qHTS assay to identify small molecule antagonists of the sonic hedgehog signaling (Shh) pathway - cell viability counter screen (AID 1259367). Note: nearly all actives have a fitted effect of over 55% in size. Note: potency is the fitted concentration of half-maximal effect. In outline:
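NIH/3T3-derived Gli1-Luc reporter cells (2,000 per well) rested 4 hr at 37 C, then received DMSO compounds plus conditioned medium. After 23 hr of treatment, CellTiter-Fluor was added for 1 hr at 37C and fluorescence read.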

A short description of test [6]: qHTS assay to identify small molecule agonists of the sonic hedgehog signaling (Shh) pathway (AID 1259368; calls by dose curve;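 note: NIH/3T3-derived 3T3Gli1-Luc cells carrying a stable Gli1-driven firefly luciferase reporter; series mostly up to about 92 µM; nearly all actives have a fitted effect of over 15% in size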). A digest of the protocol:
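Steps: seed 3T3 Gli1-Luc cells, incubate 4 hr at 37 C, pin-transfer compounds in DMSO alongside a positive control, incubate 24 hr, add luciferase detection reagent, wait 30 min at room temperature, read luminescence.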

A short description of test [7]: qHTS assay to identify small molecule antagonists of the sonic hedgehog signaling (Shh) pathway (AID 1259369; calls by dose curve; note: nearly all actives have a fitted effect of over 45% in size; note: potency is the fitted concentration of half-maximal effect). In outline:
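Inhibition of Shh signalling is measured as reduced Gli1-response-element firefly luciferase output in an NIH/3T3-derived stable reporter clone stimulated with conditioned medium for 24hr.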

The target of test [8] is Estrogen receptor beta (Homo sapiens) (UniProt Q92731). The experiment in a line: qHTS assay to identify small molecule agonists of the estrogen receptor beta (ER-beta) signaling pathway (AID 1259377; active = well fitted activation curve with a large enough effect in the signal ratio in the repeat runs, not every such curve was filed as active; the % refers to the signal ratio). A digest of the protocol: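 Screening used GripTite ER-beta-UAS-bla cells held in 2% charcoal-stripped FBS medium. After overnight (16 hr) compound incubation at 37C, beta-lactamase activity was detected with a FRET substrate by fluorescence.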

For test [9] the target is unchanged. The experiment in a line: qHTS assay to identify small molecule antagonists of the estrogen receptor beta (ER-beta) signaling pathway (AID 1259378; active = well fitted inhibition curve with a large enough effect in the signal ratio in the repeat runs, not every such curve was filed as active; the % refers to the signal ratio; note: potency is the fitted concentration of half-maximal effect). In outline:
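ER-beta-UAS-bla HEK293T (GripTite) cells in 2% charcoal-stripped FBS medium were preincubated 6 hr at 37C, dosed with compound, then stimulated with 1 nM E2 (final) for 16 hr; beta-lactamase reporter read by B/G FRET fluorescence after 2 hr substrate loading.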

A short description of test [10]: qHTS assay to identify small molecule agonists of the androgen receptor (AR) signaling pathway in the presence of an antagonist - cell viability counter screen (AID 1259379). Note: nearly all actives have a fitted effect of over 25% in size. Note: potency is the fitted concentration of half-maximal effect. A digest of the protocol:
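Fluorescence from CellTiter-Fluor, added after 15 hr and read 1 hr later, gave cell viability. Cells were MDA-kb2 exposed to compounds (15 concentrations) in the presence of 3.0uM nilutamide at 37C, 0% CO2.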

Test [11] in a line: qHTS assay to identify small molecule agonists of the estrogen receptor beta (ER-beta) signaling pathway - cell viability counter screen (AID 1259380). Note: nearly all actives have a fitted effect of over 30% in size. Note: potency is the fitted concentration of half-maximal effect. In outline:
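Same-well viability counter screen. Cells: ER-beta-UAS-bla HEK293T, plated 6 hr before compound, in 2% charcoal-stripped FBS. Compound exposure 16 hr, 37C; viability by CellTiter-Glo luminescence after 30 min at room temperature.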

The nature of test [12]: qHTS assay to identify small molecule antagonists of the estrogen receptor beta (ER-beta) signaling pathway - cell viability counter screen (AID 1259382). Note: nearly all actives have a fitted effect of over 55% in size. Note: potency is the fitted concentration of half-maximal effect. In outline:
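Following a 6 hr plating period, HEK293T cells carrying a UAS-driven beta-lactamase reporter under ER-beta control received compounds and 1nM E2 (final). After 16 hr at 37C and 2 hr substrate loading, CellTiter-Glo luminescence indicated viability.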

Test [13] is described as follows: qHTS assay to identify small molecule agonists or antagonists of the thyroid stimulating hormone receptor (TSHR) signaling pathway - wild type cell line counter screen (AID 1259384; calls by dose curve). In outline:
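Wild-type HEK293 cells were plated 18 h at 37 C/5% CO2, pin-dosed with compound plus Ro20-1724 medium, held 30 min at room temperature, then given cAMP-d2 and anti-cAMP-cryptate; fluorescence was read after 1 h. Fifteen concentrations, triplicate.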

Test [14] concerns the target Thyrotropin receptor (Homo sapiens) (UniProt P16473). Kind of test: qHTS assay to identify small molecule antagonists of the thyroid stimulating hormone receptor (TSHR) signaling pathway (AID 1259385; calls by dose curve; note: nearly all actives have a fitted effect of over 20% in size). A digest of the protocol:
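TSHR-HEK293 cells were plated and held 18 h at 37C/5% CO2, then given compound plus Ro20-1724 and stimulated with TSH at 1.5 ng/mL final. After 30 min at room temperature, cAMP was detected with cAMP-d2/anti-cAMP-cryptate (1 h) by fluorescence.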

For test [15], the target named is Estrogen receptor (Homo sapiens) (UniProt P03372). Kind of test: qHTS assay to identify small molecule antagonists of the estrogen receptor alpha (ER-alpha) signaling pathway using the BG1 cell line in the presence of 0.1 nM 17-beta-estradiol (AID 1259244). Note: nearly all actives have a fitted effect of over 50% in size. A digest of the protocol: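 After 5 days in hormone-depleted medium (charcoal-stripped serum, no phenol red), VM7Luc4E2 cells were seeded, incubated 24 h, then co-treated with compound and 0.1 nM (final) estradiol for 22 h before luminescence detection.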

The nature of test [16]: qHTS assay to identify small molecule HDAC inhibitors - cell viability counter screen (AID 1259365). Note: series mostly up to about 92 µM; nearly all actives have a fitted effect of over 50% in size. A digest of the protocol:
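To flag cytotoxic hits, 1,500 wild-type HCT-116 cells per well, plated the day before, receive test compounds for 2hr at 37 C before CellTiter-Glo reagent and a luminescence read.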

The target in test [17] is Estrogen receptor (Homo sapiens) (UniProt P03372). The experiment in a line: qHTS assay to identify small molecule agonists of the estrogen receptor alpha (ER-alpha) signaling pathway in the presence of an antagonist (AID 1259383; calls by dose curve; note: top concentration of the series differs between compounds; nearly all actives have a fitted effect of over 15% in size). A digest of the protocol:
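Cells are hormone-deprived for 5 days (charcoal-stripped FBS, no phenol red), plated for 24hr, spiked with 10.0nM ICI-182,780, then dosed at 15 concentrations. After 22hr at 37C, ONE-Glo luminescence reports ERE-luciferase activity.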

Test [18] can be described thus: qHTS assay to identify small molecule phospholipidosis (PLD) inducers (AID 1259344; active = well fitted curve in the direction sought with a large enough effect; an effect the other way counts as inactive or inconclusive). In outline: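 HepG2 cells on collagen I, attached 4 h at 37 C, were co-treated with compound and LipidTOX Red dye for 24 h at 37 C, then fixed with paraformaldehyde plus Hoechst 33342 and imaged by high-content microscopy for phospholipid accumulation.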

Values joined by “and” are separate entries in the source; they are usually repeats but may differ in a detail not shown here. Equal values may be shown once. Results filed as inconclusive are left out. Some compounds were tested as several samples or in several runs, with calls that do not always agree. Active and inactive are the calls of the source. Unless noted, calls come from the whole dose curve; as a rule, active = well fitted curve in the direction sought with a large enough effect in the repeat runs; inconclusive = weak or mixed curves; inactive = no such curve, though single readings can be large; an effect the other way counts as inactive or inconclusive.

Sequence of Estrogen receptor (Homo sapiens) (P03372 whole entry, looked up): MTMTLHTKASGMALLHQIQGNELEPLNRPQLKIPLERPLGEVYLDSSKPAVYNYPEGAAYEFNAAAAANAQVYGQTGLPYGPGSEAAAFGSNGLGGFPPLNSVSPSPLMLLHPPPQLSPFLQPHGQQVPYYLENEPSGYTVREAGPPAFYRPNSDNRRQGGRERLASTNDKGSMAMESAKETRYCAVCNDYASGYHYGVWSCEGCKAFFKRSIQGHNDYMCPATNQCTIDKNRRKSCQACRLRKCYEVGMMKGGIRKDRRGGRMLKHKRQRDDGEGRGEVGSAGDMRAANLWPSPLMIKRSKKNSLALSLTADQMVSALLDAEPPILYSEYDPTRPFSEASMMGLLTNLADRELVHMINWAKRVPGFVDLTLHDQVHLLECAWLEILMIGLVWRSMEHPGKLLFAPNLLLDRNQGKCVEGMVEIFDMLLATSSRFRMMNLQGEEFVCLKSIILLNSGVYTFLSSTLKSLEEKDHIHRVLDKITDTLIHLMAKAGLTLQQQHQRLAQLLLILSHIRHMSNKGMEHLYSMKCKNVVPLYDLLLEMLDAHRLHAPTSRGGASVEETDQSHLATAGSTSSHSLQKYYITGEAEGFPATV
Sequence of Estrogen receptor beta (Homo sapiens) (Q92731 whole entry, looked up): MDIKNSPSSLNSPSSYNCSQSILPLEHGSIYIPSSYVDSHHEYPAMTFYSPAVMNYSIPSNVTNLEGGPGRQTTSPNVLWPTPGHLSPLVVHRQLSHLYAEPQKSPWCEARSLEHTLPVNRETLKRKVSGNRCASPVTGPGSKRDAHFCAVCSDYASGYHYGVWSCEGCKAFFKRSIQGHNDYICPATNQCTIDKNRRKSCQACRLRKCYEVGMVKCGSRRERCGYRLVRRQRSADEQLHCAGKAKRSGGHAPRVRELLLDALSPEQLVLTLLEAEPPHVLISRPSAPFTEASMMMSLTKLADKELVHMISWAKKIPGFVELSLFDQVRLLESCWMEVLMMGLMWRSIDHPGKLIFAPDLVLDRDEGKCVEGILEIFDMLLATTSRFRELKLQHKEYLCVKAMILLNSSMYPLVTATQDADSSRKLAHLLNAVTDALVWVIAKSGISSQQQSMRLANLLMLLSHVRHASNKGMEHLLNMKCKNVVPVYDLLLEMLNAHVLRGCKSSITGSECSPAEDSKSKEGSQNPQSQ
Sequence of Thyrotropin receptor (Homo sapiens) (P16473 whole entry, looked up): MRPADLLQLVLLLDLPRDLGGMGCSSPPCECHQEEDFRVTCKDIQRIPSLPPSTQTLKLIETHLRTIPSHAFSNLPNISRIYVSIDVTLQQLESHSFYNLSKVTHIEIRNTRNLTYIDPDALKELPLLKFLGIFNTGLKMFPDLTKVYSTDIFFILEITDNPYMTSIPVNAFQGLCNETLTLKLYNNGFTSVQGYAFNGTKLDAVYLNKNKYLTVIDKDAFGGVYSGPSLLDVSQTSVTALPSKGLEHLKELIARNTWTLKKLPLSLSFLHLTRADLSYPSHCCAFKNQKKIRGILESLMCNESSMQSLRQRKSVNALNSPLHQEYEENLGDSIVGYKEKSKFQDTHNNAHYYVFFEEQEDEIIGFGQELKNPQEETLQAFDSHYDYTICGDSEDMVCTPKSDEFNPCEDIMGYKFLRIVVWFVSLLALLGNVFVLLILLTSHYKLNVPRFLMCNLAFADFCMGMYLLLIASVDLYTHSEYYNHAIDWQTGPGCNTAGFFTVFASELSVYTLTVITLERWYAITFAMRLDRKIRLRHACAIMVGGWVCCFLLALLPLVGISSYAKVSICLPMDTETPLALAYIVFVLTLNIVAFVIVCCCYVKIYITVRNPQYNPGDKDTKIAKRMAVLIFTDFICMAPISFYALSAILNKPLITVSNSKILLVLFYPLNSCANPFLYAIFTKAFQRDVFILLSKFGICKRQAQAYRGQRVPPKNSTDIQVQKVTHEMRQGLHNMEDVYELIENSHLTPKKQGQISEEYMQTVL

In the case of `C/C=C(C)/C=C/C=C(C)C`, the Potency result in test [1], in test [2], in test [3], in test [4], in test [5] and in test [8] was “inactive” each time. Moreover, the Potency entry in test [9], in test [10], in [11] and in test [12] was “inactive” in each case. Also, the call in test [6] was inactive. Also, in test [7], the Potency was 27.3 µM (active).

`O=C(Oc1ccccc1)c1ccc(O)cc1`: the Potency result in test [1], in test [2], in test [4], in test [5], in test [7] and in test [11] was “inactive” each time. Besides, the Potency result in test [12] is “inactive”. For the same molecule, the Potency in test [3] is 21.8 µM (active) and 21.7 µM (active); in [9], 48.9 µM (active). Moreover, the molecule was classed as inactive in [6], in test [13] and in test [14].

With `C=C(C)C(=O)OCC(CC)(COC(=O)C(=C)C)COC(=O)C(=C)C`, the Potency entry in [1] was “inactive and 42.9 µM (active)”. Moreover, the Potency entry in [2], in test [3], in [4], in [5], in test [10] and in test [11] was “inactive” each time. Besides, in test [12], the Potency result was “inactive”. Besides, the molecule was classed as inactive in test [6], in test [13] and in [14].

Consider `CC(C)(C)C1CCC(O)CC1` (configuration not stated), for which the Potency entry in [1], in test [2], in test [15], in test [3], in test [4] and in [5] was “inactive” throughout. Besides, the Potency entry in [7], in test [8], in [9], in [10], in test [11] and in test [12] was “inactive” in each case. In test [17], the Potency entry was “inactive”. Further, the molecule was classed as inactive in test [16], in test [6], in test [13] and in test [14].

As for `Oc1ccc2ccccc2c1N=Nc1ccccc1`, the Potency entry in [1], in test [15], in [5], in test [7], in [8] and in test [9] was “inactive” in each case. Further, the Potency result in test [12] and in test [17] was “inactive” throughout. Moreover, the Potency is 21.7 µM (active) and 15.4 µM (active) in [3]; 34.3 µM (active) in test [4]; 21.7 µM (active) and 27.3 µM (active) in [10]. Moreover, the result in [16], in test [6], in test [13] and in test [14] was inactive.

With `CCCCCCCCCCC=CC1CC(=O)OC1=O` (configuration not stated), the Potency result in [1], in test [2], in [3], in test [4], in [5] and in test [7] was “inactive” each time. Besides, the Potency entry in [11] and in test [12] was “inactive” throughout. The molecule was called inactive in test [16], in test [6], in [13] and in test [14].

Consider `C=C(C#N)C(=O)OCC`, for which the Potency entry in test [1], in test [2], in test [3], in test [4], in test [5] and in test [10] was “inactive” in each case. Moreover, the Potency entry in [11] and in test [12] was “inactive” throughout. Besides, the result in test [16], in test [6], in test [13] and in test [14] was inactive. In addition, the Potency result in test [7] was “inactive and 15.4 µM (active)”.

As for `Cc1ccc(N)c(S(=O)(=O)O)c1`, the Potency entry in test [1], in test [2], in test [3], in test [4], in [5] and in test [7] was “inactive” in each case. Moreover, the Potency entry in test [8], in test [9], in [10], in test [11] and in [12] was “inactive” in each case. For the same molecule, the outcome in test [6], in test [13] and in test [14] was inactive.

Regarding `CCCCC(CC)COC(=O)CCCCCCCC(=O)OCC(CC)CCCC` (configuration not stated), the Potency in [1] is 54.9 µM (active) and inactive; in test [7], 15.4 µM (active) and inactive; in test [9], 12.2 µM (active) and inactive; in [10], 8.63 µM (active) and inactive; in test [11], 15.4 µM (active); in test [12] it was 30.6 µM (active) and inactive. In addition, the Potency entry in test [2], in test [3], in test [4], in test [5] and in test [8] was “inactive” throughout. Besides, the call in test [6], in [13] and in test [14] was inactive.

In the case of `O=C(c1cc(O)c(O)c(O)c1)c1ccc(O)c(O)c1O`, the Potency entry in test [1], in test [2], in [15], in test [3], in test [8] and in [9] was “inactive” throughout. Moreover, the Potency result in test [11], in test [12] and in test [17] was “inactive” throughout. In addition, the molecule was called inactive in test [16] and in [6]. Besides, the Potency is 54.3 µM (active) and 54.5 µM (active) in test [4]; 54.5 µM (active) in [5]; 34.4 µM (active) and inactive in [7].

As to `CC1COc2ccccc2N1C(=O)C(Cl)Cl` (configuration not stated), the Potency result in test [1], in test [2], in test [3], in test [4], in test [8] and in [9] was “inactive” in each case. Also, the Potency entry in [11], in test [12] and in test [17] was “inactive” each time. The result in [6], in test [13] and in test [14] was inactive. Also, in test [7], the Potency is 15.3 µM (active).

In the case of `CNC[C@H](O)[C@@H](O)[C@H](O)[C@H](O)CO`, the Potency result in test [1], in test [2], in test [3], in test [4], in test [5] and in test [7] was “inactive” in each case. Moreover, the Potency result in test [8], in test [9], in [10], in test [11] and in test [12] was “inactive” throughout. In addition, the outcome in [18], in test [6], in test [13] and in test [14] was inactive.

Consider `CC1=C(CC(=O)O)c2cc(F)ccc2/C1=C\c1ccc(S(C)=O)cc1` (configuration not stated), for which the Potency result in test [1], in test [2], in test [3], in [4], in [5] and in [7] was “inactive” each time. Moreover, the Potency result in [8], in test [9], in test [10], in test [11] and in test [12] was “inactive” throughout. Besides, the result in test [18], in [6], in test [13] and in [14] was inactive.
